Experimental data from PubChem BioAssay AID624330 (Southern Research Specialized Biocontainment Screening …, 2012).
Among all 340,000 compounds or so, about 2,100 (0.62%) were called active.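 The calls were made as follows: active = first-screen hits whose inhibition reached a set limit at any dose in the follow-up dose series; inconclusive = inhibition above the set first-screen limit but never retested; inactive = the rest.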 Only a sample is shown. Potency and affinity values are given separately.

Molecular target: Rac GTPase-activating protein 1 (Homo sapiens) (UniProt Q9H0H5)
Assay: blockers of MgcRacGAP-driven Rac1 GTP hydrolysis – biochemical, ADP Hunter fluorescence, primary and confirmatory, confirmation (AID 624330);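 also: fluorescence reports GDP produced by GAP-driven GTP hydrolysis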
Details: MgcRacGAP-stimulated Rac1 GTP hydrolysis, at 30 µM, hits give high values, GST-tagged Rac1 F28L mutant substrate

Rac GTPase-activating protein 1 (Homo sapiens), sequence (Q9H0H5 whole entry, looked up): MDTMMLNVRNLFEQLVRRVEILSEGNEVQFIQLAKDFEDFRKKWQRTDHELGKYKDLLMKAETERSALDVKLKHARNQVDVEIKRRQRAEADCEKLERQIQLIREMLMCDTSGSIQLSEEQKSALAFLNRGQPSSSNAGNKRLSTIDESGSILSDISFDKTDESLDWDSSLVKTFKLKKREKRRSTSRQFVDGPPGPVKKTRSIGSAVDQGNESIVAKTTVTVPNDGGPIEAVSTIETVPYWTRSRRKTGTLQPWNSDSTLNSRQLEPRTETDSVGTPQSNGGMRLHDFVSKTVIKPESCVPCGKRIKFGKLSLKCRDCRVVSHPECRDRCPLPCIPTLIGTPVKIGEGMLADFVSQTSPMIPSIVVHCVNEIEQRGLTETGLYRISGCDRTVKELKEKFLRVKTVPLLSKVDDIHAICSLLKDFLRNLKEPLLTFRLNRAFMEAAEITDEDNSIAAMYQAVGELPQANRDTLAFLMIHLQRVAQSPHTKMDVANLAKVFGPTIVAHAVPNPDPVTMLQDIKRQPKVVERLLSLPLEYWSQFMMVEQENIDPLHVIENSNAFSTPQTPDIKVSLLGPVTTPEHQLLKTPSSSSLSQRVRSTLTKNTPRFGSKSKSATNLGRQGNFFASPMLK

inhibition, inactive:
CS(=O)(=O)c1ccc(Cl)c(NC(=O)COC(=O)CNC(=O)c2ccccc2)c1 6.09%
O=C(Cc1cccc(F)c1)Nc1ccc2c(c1)CCC2 6.98%
C=C(c1ccccc1Cl)[n+]1ccccc1 -11.7%
N#CCCN(Cc1cccnc1)C(=S)NC(=O)c1ccco1 5.92%
O=C(OCC(=O)N1CCCC1)c1c(Cl)ccc(Cl)c1Cl -3.47%
Cc1nc(C(=O)N(C)C)nn1-c1cc(Cl)ccc1Cl 9.33%
Cc1ccc(-n2c(C(C)C)nc3oc4ccccc4c(=O)c3c2=O)cc1 0.93%
Oc1ccc(Br)cc1/C=N/N1CCCCC1 6.18%
Oc1ccc(Br)cc1C=Nc1ccc(Cl)cc1 8.07%
Cc1cc(C)cc(NC(=O)c2cccc(NC(=O)c3ccco3)c2)c1 -0.13%
O=C(Nc1cccc(NC(=O)c2ccco2)c1)c1cccc(Br)c1 7.43%
COc1ccccc1NC(=O)c1oc2ccccc2c1NC(=O)C1CC1 1.66%
CCn1c(=O)c(C(=O)CN(C)Cc2ccc(F)cc2)c(N)n(Cc2ccccc2)c1=O 5.49%
CCOc1ccc(CN(C)CC(=O)c2c(N)n(Cc3ccccc3)c(=O)n(CC)c2=O)cc1OC 5.23%
Cc1cccc(NC(=O)c2nc[nH]c2C(=O)N[C@@H](CC(C)C)C(=O)OCc2ccccc2)c1 5.96%
Cc1cc(C)cc(NC(=S)N2CCC(C(=O)c3ccc(F)cc3)CC2)c1 -15.2%
CC(C)CN(C(=O)c1cc2ccccc2o1)c1c(N)n(CC(C)C)c(=O)[nH]c1=O 7.89%
Cc1nn(-c2ccccc2)c(C)c1NC(=O)COC(=O)CCOc1ccccc1 2.57%
Cc1ccc(N/C=C2\CCCCC2=O)c(C)c1 5.15%
CC(=O)Nc1ccc(N/C=C2/CCCC2=O)cc1 14.8%
CCCCC(CC)C(=O)Nc1ccc(Nc2ccccc2)cc1 (configuration not stated) 22.3%
c1ccc(Nc2ccccc2)cc1 3.58%
CCC(CC)C(=O)Nc1ccc(Nc2ccccc2)cc1 28%
COCC(=O)Nc1ccc(Nc2ccccc2)cc1 15.4%
O=C(O)CCC(NS(=O)(=O)c1ccc(N2CCCC2=O)cc1)C(=O)O (configuration not stated) -1.24%
CCOc1ccc(S(=O)(=O)N2CCN(C(=O)c3cc(-c4ccccc4)nn3-c3ccccc3)CC2)cc1 6.52%
CNC(=O)C(=O)Nc1ccc2c(c1)N(S(=O)(=O)c1cccs1)CCC2 4.61%
